# Laboratory results: PubChem BioAssay AID1851 (National Center for Advancing Translational Sciences (NCATS), 2009)
# Values joined by “and” are separate entries in the source; they are usually repeats but may differ in a detail not shown here. Identical values can stand only once. About 5,800 (36%) of roughly 16,000 compounds were called active. Not shown: some 23% with an inconclusive outcome. Some of the results follow. Values without a mark were called inactive. The call rests on the fitted dose curve; in most records, active means well fitted curve in the direction sought with a large enough effect; inconclusive means small, poorly fitted or top-dose-only effect, or effect the other way; inactive means no such curve, though single readings can be large or run the other way.
# Target: Cytochrome P450 2C19 (Homo sapiens) (UniProt P33261)
# Assay: Cytochrome panel assay with activity outcomes
# Conditions: recombinant CYP, pro-luciferin dealkylation, luminescence, p450-cyp2c19; series mostly up to 57.1 µM; activity, negative = inhibition: at the top concentration
# Experimental: The P450 gene superfamily is involved in the metabolism and clearance of xenobiotics. This assay used various human CYP P450 isozymes to measure the dealkylation of various pro-luciferin substrates to luciferin. The luciferin is then measured by luminescence after the addition of a luciferase detection reagent. Pro-luciferin substrate concentration in the assay was equal to its KM for its CYP P450 isozyme. Inhibitors and some substrates limit the production of luciferin, and decrease measured luminescence.
# NCGC Assay Protocol Summary:
# 1, Reagent, 2 uL, Isozyme and Pro-Luciferin
# 2, Library compounds, 23 nl, 40 uM to 0.24 nM dilution series
# 3, Controls, 23 nl, Isozyme specific inhibitor
# 4, Reagent, 2 uL, NADPH regeneration solution
# 5, Incubation time, 60 min, Isozyme specific temperature
# 6, Reagent, 4ul, Detection reagent
# 7, Incubation time, 20 min, Isozyme specific temperature
# 8, Detection, 1 sec, ViewLux luminescent read
# The luciferase-based P450-GloTM Screening Systems were obtained from Promega (Madison, WI) for CYP 1A2 (V9770), CYP 2C9 (V9790), CYP2 C19 (V9880), CYP 2D6 (V9890), and CYP 3A4 Luciferin-PPXE (V9910) and were adapted for 1,536-well microplates and an automated protocol. The control compounds furafylline for 1A2 (F124), sulfaphenazole for CYP 2C9 (S0758), ketoconazole for CYP 2C19 (K1003), quinidine for 2D6 (Q3625), and ketoconazole for 3A4 (K1003) were purchased from Sigma Aldrich (St. Louis, MO). Recombinant P450 enzymes were obtained from baculovirus constructs expressed in insect cells (BD/Gentest).
# Medium-binding white solid Kalypsys plates used. Mixtures kept on ice. 1A2: 10 nM 1A2, 100 uM Luc-ME, 100 mM KPO4; 2C9: 10 nM 2C9, 100 uM Luc-H, 25 mM KPO4; 2C19: 5 nM 2C19, 10 uM Luc-H EGE, 50 mM KPO4; 2D6: 5 nM 2D6, 30 uM Luc-ME EGE, 100 mM KPO4; 3A4: 10 nM, 25 uM Luc-PPXE. All amounts are reflected in their final concentration, working concentration is 2x.
# NADPH regeneration solution: 1.3 mM NADP+, 3.3 mM glucose-6-phosphate, 3.3 mM MgCl2, 0.4 U/mL glucose-6-phosphate dehydrogenase for all isozymes, 200 mM KPO4 for 3A4. Mixture prepared at RT but kept on ice during automated run.
# RT incubation in auxilliary plate hotel for 1A2, 2D6, and 3A4; 37C for 2C9 and 2C19.
# Keywords: P450, CYP1A2, CYP2C19, CYP2C9, CYP2D6, CYP3A4, Luciferase, MLSMR, MLSCN, NIH Roadmap, qHTS, NCGC
# On the % scale 0 is the no-effect control and ±100 the full control effect.
# Sequence of Cytochrome P450 2C19 (Homo sapiens) (P33261 whole entry, looked up): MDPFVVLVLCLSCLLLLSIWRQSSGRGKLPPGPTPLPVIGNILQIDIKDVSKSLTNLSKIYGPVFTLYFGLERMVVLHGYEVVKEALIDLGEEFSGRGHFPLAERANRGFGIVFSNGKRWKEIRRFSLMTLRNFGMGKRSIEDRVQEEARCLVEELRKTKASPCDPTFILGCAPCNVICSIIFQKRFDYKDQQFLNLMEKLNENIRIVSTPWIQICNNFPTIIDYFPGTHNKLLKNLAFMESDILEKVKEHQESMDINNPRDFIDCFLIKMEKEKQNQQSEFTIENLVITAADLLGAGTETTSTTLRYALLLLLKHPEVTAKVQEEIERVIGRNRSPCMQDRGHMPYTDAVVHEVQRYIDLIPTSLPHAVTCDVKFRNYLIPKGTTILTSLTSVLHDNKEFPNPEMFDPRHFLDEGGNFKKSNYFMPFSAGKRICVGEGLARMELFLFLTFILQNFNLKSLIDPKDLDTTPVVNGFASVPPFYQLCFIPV
SMILES,AC50,"activity, negative = inhibition"
COc1ccc(CN[C@H](C)C(=O)O)cc1,,24.9% [at 11.4 µM]
COC(=O)[C@@]1(Cc2ccc(F)cc2)[C@@H]2C(=CC(=O)[C@H]2CC(=O)C(=O)N(C)C)CN1C(=O)c1ccccc1,25.1 µM (active),
CCC(=O)Nc1ccc(C(=O)CSc2nnc(-c3ccc(O)cc3)n2CC2CCCO2)cc1OC (stereo not drawn),inactive,
NC(N)=NC[C@@H]1CCCCCCN1,,23.1% [at 11.4 µM]
CN(C)S(=O)(=O)Nc1ccccn1,,-1.75% [at 11.4 µM]
COc1ccc(CN(CCC#N)C(=S)NC(=O)c2ccccc2)cc1,7.94 µM (active),
CN(C)S(=O)(=O)Oc1ccsc1C(=O)Nc1ccc(Cl)cc1,0.891 µM (active),
COC(=O)N1CCC2(CC1)CN(c1ccc(-c3ccccc3)cc1)C2,,-11.4%
Cc1cccc(NC(=O)CSc2nnc(-c3ccco3)c(-c3ccco3)n2)c1C,2.24 µM (active),
CCCCc1cc2ccccc2c(OCCN(C)C)n1,,-31.4% [at 25.6 µM]
C[C@@H](CSC(=N)N)C(N)=O,,27.2% [at 11.4 µM]
CCOC(=O)CSCC(NC(=O)OC(C)(C)C)C(=O)OCC (stereo not drawn),10 µM (active),
CCCCCCCCCCCCCCCCCC(=O)NC[C@@H](COP(=O)([O-])OCC[N+](C)(C)C)OCC,25.1 µM (active),
COC(=O)c1cc(NC(=O)CC2NC3CCCCC3NC2=O)cc(C(=O)OC)c1 (stereo not drawn),,-17.7%
COC(=O)C/C=C\[C@@H](C)[C@@H](/C=N\O[C@@H](C)c1cn([C@H](CO)Cc2ccccc2)nn1)OC,,-27.6% [at 11.4 µM] and -8.78% [at 11.4 µM]
COc1ccccc1CN1CC[C@@]2(CCCN(S(C)(=O)=O)C2)C1,,-26.4%
CCOC(=O)C1(C(=O)O)NC(=O)CC1c1ccccc1 (stereo not drawn),,-18.1%
COc1ccc(NC(=O)CC2C(=O)N(c3cccc(OC)c3)C(=O)N2C2CCCCC2)cc1 (stereo not drawn),8.91 µM (active),
Cn1c(=O)c2c(nc(N3CCN(c4ccccn4)CC3)n2Cc2ccc(Cl)cc2Cl)n(C)c1=O,6.31 µM (active),
Cc1ccc(N2C(=O)CC(c3ccsc3)C3=C2CC(C)(C)CC3=O)cc1 (stereo not drawn),2.51 µM (active),
c1cncc(-c2ccc3ncnc(NCCN4CCOCC4)c3c2)c1,,13.4%
Nc1ccccc1S[C@@H](C[N+](=O)[O-])c1ccc2c(c1)OCO2,1.58 µM (active),
Cc1cnc(CNc2ccnc(-c3ccccc3C(F)(F)F)n2)cn1,,-11.7%
COc1ccc(CCC(C)NC2C3CC4CC(C3)CC2C4)cc1 (stereo not drawn),25.1 µM (active),

SMILES,AC50,"activity, negative = inhibition"
COc1ccc(-n2c(=O)c(C)nc3cnc(N4CCNCC4)nc32)cc1,,-4.91%
Cc1cc(N2CCOCC2)ncc1[N+](=O)[O-],31.6 µM (active),
COC(=O)[C@@]1(Cc2ccc(F)cc2)[C@H]2c3cc(C(=O)N4CCCC4)n(Cc4ccc(C)o4)c3C[C@H]2CN1C(=O)c1ccccc1,5.01 µM (active),
Cc1nc(NS(=O)(=O)c2ccc(Br)cc2)c2c3c(sc2n1)CCC3,3.55 µM (active),
COCC(=O)N1CCC2(CCN(Cc3ccncc3)CC2)CC1,0.0251 µM (active),
O=C(O)CCCC[C@H]1CCSS1,,14.9%
O=C(c1cccc(F)c1)N1CCC2(CCCN(c3ccccc3)C2)CC1,5.01 µM (active),
O=C(O)CCC(=O)N1CCOc2ccc(Cl)cc21,,-15.9%
O=C(CCCCCN1C(=O)c2ccccc2C1=O)NCc1ccccn1,,-12.2%
Cn1cccc1C(=O)N1CCC2(CCCN(Cc3ccccc3)C2)CC1,,-28%
C=Cc1c(C)c2cc3nc(cc4[nH]c(cc5nc(cc1[nH]2)C(C)=C5CCC(=O)O)c(CCC(=O)OC)c4C)[C@@]1(C)C3=CC=C(C(=O)OC)[C@H]1C(=O)OC (tested in a mixture with another compound),1.26 µM (active),
C[N+]1(CCC(=O)c2ccco2)CC2CCC(CC2)C1 (stereo not drawn),,-31.3% [at 11.4 µM]
COc1ccc(C(=O)N2CCC3(CC2)CCN(c2ncccn2)CC3)cc1,,-25.9%
CC1(C)Cc2c(sc3c2C(=O)N(c2ccccc2)C2=NCCN23)CS1,,-11.2%
CC(=O)N1c2c(cc(Br)cc2S(=O)(=O)NCC2COc3ccccc3O2)CC1C (stereo not drawn),3.16 µM (active),
COc1cccc(-c2ccc3ncnc(N4CCOCC4)c3c2)c1,3.98 µM (active),
CC(=O)N1CC2(CC2)CC1c1ccccc1 (stereo not drawn),,9.83%
CCCC(=O)Nc1ccc(C(=O)NNC(=S)NC(=O)c2cccs2)cc1,,-22.5%
NC(=O)Nn1c(CCC(=O)O)ccc1-c1ccc(F)cc1,,-6.65%
CCN1CCCC1CNC(=O)C(=O)Nc1ccccc1OC (stereo not drawn),,-21.8%
COc1ccccc1NC(=S)NC(=O)c1ccc(-c2ccc(Cl)cc2)o1,8.91 µM (active),
COc1ccc2[nH]cc(CCNc3ncncc3-c3ccccc3C)c2c1,0.0501 µM (active),
CCOc1ccc(/C(O)=C2/C(=O)C(=O)N(CCCn3ccnc3)C2c2cccs2)cc1Cl (stereo not drawn),14.1 µM (active),
COc1ccc2nc3c(c([Si](C)(C)C(C)(C)C)c2c1)Cn1c-3cccc1=O,2 µM (active),
